Measurements from ChEMBL document CHEMBL1157539, “Thousands of chemical starting points for antimalarial lead identification” (Nature, 2010).

Experiments:
Format in all cases: functional
Plasmodium falciparum [1] = assay: GSK_TCMDC: Inhibition of Plasmodium falciparum 3D7 in whole red blood cells, using parasite LDH activity as an index of growth. Test compounds present at 2uM
Plasmodium falciparum [2] = assay: GSK_TCMDC: Inhibition of Plasmodium falciparum Dd2 in whole red blood cells, using parasite LDH activity as an index of growth. Test compounds present at 2uM
HepG2 = assay: GSK_TCMDC: Percent inhibition of human HepG2 cell line. Test compounds present at 10uM.

SMILES	Inhibition (Plasmodium falciparum [1]) [%]	Inhibition (Plasmodium falciparum [2]) [%]	Inhibition (HepG2) [%]
Cc1ccc(CN2CCN(c3cc4c(cc3Cl)CCN4C(=O)Cc3ccc(Cl)c(NC(=O)Nc4cccc(C#N)c4)c3)CC2)cc1	92	29	3
NS(=O)(=O)c1cccc(Nc2nccc(-c3c(-c4cccc(NC(=O)c5c(F)cccc5F)c4)nn4ccccc34)n2)c1	98	97	81
Cc1ccc(NC(=O)NC2CCN(CCCCCNC(=O)C3CC3c3ccc(Cl)c(Cl)c3)CC2)cc1 (stereo not given)	100	19	35
COc1cc(Cc2cnc(N)nc2N)cc(OCC(C)(C)C(=O)O)c1OC	89	0	0
CN1CC[C@@H](Oc2cc(CNC(=O)c3ccc(-c4ccc(Cl)cc4)s3)ccc2C(F)(F)F)C1.Cl	93	64	40
COc1cc(C=Cc2ccc3ccccc3n2)cc(Br)c1OCC(=O)N(C)C	99	87	28
CNC(=O)c1cnc(Nc2ccc(N3CCN(C)CC3)cc2)nc1Nc1cccc([N+](=O)[O-])c1.O=C(O)C(F)(F)F	100	100	31
CS(=O)(=O)c1ccc(CNCc2ccc(-c3ccc(-c4nc5cc(C(F)(F)F)ccc5[nH]4)cc3)cc2)cc1.O=C(O)C(F)(F)F	100	82	26
COc1ccc2c(N/N=C/c3cccc([N+](=O)[O-])c3)cc(C)nc2c1	100	97	18
Cc1cccc(NC(=O)NCc2ccccc2)n1	97	2	14
O=C(/C=C/c1ccc(Cl)c(Cl)c1)NCC[C@@H]1C[C@H]1CCN1CCC(c2c[nH]c3ccccc23)CC1	96	22	98
Cc1cccc(CNc2nc(C)cc(N[C@@H](Cc3ccccc3)C(=O)NCCc3ccccc3)n2)c1.O=C(O)C(F)(F)F	99	85	24
O=C(Nc1ccc(Cl)cc1Cl)N[C@H]1CCN(CCCCCNC(=O)C2CC2c2ccc(Cl)c(Cl)c2)C1 (stereo not given in full)	94	0	37
Cc1cccc(-c2ccc(NC(=O)C3CCN(Cc4cccc(O)c4)CC3)cc2)c1	92	64	21
CC(C)Oc1ccccc1-c1csc(C(=O)NCC2CCN(Cc3ccc(C(C)(C)C)cc3)C2)c1.O=C(O)C(F)(F)F (stereo not given)	90	45	59
Cc1cc(NC(=O)Nc2ccc(C(C)(C)C)cc2)c2ccccc2n1	100	57	0
Cc1cc(-c2ccc3c(c2)CCN(CCC2CCC(NC(=O)/C=C/c4cccc(F)c4)CC2)CC3)on1.Cl (stereo not given)	95	19	23
C=CCn1c(=N)c(C(=O)NC2CCCCC2)cc2c(=O)n3cccc(C)c3nc21	92	58	0
COc1cccc(C=CC(=O)N(CCN)Cc2ccccc2)c1.O=C(O)C(=O)O	99	0	0
Cn1c2c(c3ccccc31)CN(CCC1(c3ccc(Cl)c(Cl)c3)CN(C(=O)Cc3ccccc3)CCO1)CC2 (stereo not given)	95	91	22
NCc1ccc(CNCc2cccc(-c3ccc(-c4nc5ccccc5[nH]4)cc3)c2)cc1.O=C(O)C(F)(F)F	100	58	10
CCN(CCNc1nc(NCCc2cnc[nH]2)nc(N(CCC#N)Cc2ccccc2)n1)c1cccc(C)c1	100	92	13
Cc1cc(NC(=O)c2cccs2)ccc1OC1CCN(Cc2ccccc2)C1.O=C(O)C(F)(F)F (stereo not given)	84	87	7
O=C(Nc1cccc(C(F)(F)F)c1)c1cccc(S(=O)(=O)NC2CCCN(CC3CCCCC3)C2)c1.O=C(O)C(F)(F)F (stereo not given)	97	15	18
CNCCNCc1ccc(-c2ccc(-c3nc4cccc(C)c4[nH]3)s2)cc1.O=C(O)C(F)(F)F	97	26	16
Cc1cc(OCCCN2CCC(NS(=O)(=O)c3cc(Br)c(Cl)s3)CC2)c2ccccc2n1	95	39	5
O=C(/C=C/c1ccc(Cl)cc1)NCCCCCN1CCN(C(=O)Nc2ccc(Cl)c(C(F)(F)F)c2)CC1	94	5	18
Cc1cc(N[C@@H](Cc2ccccc2)C(=O)NCc2cccs2)nc(NCCc2ccc(F)cc2)n1.O=C(O)C(F)(F)F	100	83	3
CN1CCN(Cc2cccc(-c3ccc4c(Nc5ccc(Oc6cccnc6)cc5)ccnc4c3)c2)CC1	100	100	15
COc1ccccc1CNc1ccnc(N2CC(Oc3ccc(F)cc3)C2)n1	97	95	2
